# Article PMC7862700, “An all-to-all approach to the identification of sequence-specific readers for epigenetic DNA modifications on cytosine”
# Legend:
# Experiment in all cases: DAPPL (digital affinity profiling via proximity ligation, sequencing); 10 mM Tris-HCl pH 7.5, 50 mM NaCl, 1 mM DTT, 4% glycerol, room temperature, 30 min; GST-TFs on glutathione beads, 16-mer random dsDNA library, 0.1% formaldehyde crosslink after washing; high values mean tight binding
# [1] = biological target: T1, FLI1 (Homo sapiens, UniProt Q01543 1-452); settings: protein: recombinant; tags: N-terminal GST; dsDNA, one strand shown
# T1 sequence: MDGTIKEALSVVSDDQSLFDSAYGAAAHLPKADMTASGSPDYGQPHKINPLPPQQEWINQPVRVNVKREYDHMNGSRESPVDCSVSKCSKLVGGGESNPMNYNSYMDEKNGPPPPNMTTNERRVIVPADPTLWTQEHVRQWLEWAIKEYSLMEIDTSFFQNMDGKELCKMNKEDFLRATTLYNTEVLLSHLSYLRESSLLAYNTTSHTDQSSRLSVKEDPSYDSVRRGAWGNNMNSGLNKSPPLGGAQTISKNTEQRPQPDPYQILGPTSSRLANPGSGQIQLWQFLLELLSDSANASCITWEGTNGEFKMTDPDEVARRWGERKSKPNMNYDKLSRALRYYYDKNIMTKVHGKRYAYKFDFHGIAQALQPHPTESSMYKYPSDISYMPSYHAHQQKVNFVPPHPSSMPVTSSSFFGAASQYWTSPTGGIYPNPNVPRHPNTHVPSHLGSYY
# In short: (§1)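 Binding signal is defined as a hexamer's read frequency for one factor over its frequency for the tag-only sample. To obtain reads, GST-fused human transcription factors were expressed in yeast, captured on glutathione beads, barcoded with DNA and pooled with that sample. Pools met 200 nmole of a 16-mer random double-stranded DNA library in Tris/NaCl/DTT/glycerol buffer for 30 min at room temperature before washing, 0.1% formaldehyde crosslinking, proximity ligation (BsaI/T4 ligase, 1 h, 37 °C), PCR and Illumina NextSeq500 sequencing.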
# [2] = biological target: T2, ELK1 (Homo sapiens, UniProt P19419 1-428); settings: protein: recombinant; tags: N-terminal GST; dsDNA, one strand shown
# T2 sequence: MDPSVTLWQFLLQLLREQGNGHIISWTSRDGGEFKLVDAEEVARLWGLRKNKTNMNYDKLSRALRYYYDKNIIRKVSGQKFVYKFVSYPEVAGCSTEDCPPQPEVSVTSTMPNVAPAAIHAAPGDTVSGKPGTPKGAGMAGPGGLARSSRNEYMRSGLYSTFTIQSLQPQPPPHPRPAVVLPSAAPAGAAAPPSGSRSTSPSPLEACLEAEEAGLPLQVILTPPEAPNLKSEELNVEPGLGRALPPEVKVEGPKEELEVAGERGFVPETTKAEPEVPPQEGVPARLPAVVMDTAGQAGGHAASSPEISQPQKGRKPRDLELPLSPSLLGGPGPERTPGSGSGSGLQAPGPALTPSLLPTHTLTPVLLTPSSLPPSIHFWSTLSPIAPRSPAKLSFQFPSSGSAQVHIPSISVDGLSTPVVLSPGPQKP
# In short: as §1
# [3] = biological target: T3, GABPA (Homo sapiens, UniProt Q06546 1-454); settings: protein: recombinant; tags: N-terminal GST; dsDNA, one strand shown
# T3 sequence: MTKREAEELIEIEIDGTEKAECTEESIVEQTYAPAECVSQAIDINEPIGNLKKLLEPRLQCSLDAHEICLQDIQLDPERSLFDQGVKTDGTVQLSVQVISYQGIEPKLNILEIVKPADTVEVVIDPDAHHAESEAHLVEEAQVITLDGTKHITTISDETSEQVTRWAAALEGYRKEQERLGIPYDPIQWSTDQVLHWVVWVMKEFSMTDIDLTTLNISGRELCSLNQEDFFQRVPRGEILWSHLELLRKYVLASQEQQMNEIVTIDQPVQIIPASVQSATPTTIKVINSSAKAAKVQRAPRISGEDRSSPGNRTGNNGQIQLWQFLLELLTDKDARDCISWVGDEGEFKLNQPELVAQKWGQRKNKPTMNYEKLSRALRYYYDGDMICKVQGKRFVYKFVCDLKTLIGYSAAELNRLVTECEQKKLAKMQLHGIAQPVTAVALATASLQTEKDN
# In short: as §1
# [4] = biological target: T4, ERG (Homo sapiens, UniProt P11308 1-479); settings: protein: recombinant; tags: N-terminal GST; dsDNA, one strand shown
# T4 sequence: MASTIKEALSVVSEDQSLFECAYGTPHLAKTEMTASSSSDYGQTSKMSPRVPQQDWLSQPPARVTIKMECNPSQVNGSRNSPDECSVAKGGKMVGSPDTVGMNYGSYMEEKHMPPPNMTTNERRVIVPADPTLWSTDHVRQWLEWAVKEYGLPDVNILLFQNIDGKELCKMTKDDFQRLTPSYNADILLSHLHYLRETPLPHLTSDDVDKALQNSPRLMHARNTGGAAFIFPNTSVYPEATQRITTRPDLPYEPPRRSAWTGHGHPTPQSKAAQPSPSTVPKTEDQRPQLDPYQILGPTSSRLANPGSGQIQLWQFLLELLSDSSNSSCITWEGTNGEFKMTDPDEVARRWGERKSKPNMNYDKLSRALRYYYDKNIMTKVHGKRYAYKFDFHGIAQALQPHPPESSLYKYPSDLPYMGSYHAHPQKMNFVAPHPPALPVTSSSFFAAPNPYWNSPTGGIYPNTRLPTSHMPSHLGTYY
# In short: as §1
# [5] = biological target: ELF1 (Homo sapiens, UniProt P32519 1-619); settings: protein: recombinant; tags: N-terminal GST; dsDNA, one strand shown
# In short: as §1
# [6] = biological target: T5, EHF (Homo sapiens, UniProt Q9NZC4 1-300); settings: protein: recombinant; tags: N-terminal GST; dsDNA, one strand shown
# T5 sequence: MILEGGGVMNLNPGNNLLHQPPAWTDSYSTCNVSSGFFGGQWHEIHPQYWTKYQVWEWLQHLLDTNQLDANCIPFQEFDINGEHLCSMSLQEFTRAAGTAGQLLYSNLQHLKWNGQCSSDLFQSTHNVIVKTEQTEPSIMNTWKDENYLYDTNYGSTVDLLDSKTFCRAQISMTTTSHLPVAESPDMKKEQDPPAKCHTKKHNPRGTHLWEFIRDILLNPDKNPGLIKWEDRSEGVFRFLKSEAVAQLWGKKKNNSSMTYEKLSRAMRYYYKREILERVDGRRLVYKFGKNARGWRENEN
# In short: as §1
# [7] = biological target: SPI1 (Homo sapiens, UniProt P17947 1-270); settings: protein: recombinant; tags: N-terminal GST; dsDNA, one strand shown
# In short: as §1
# [8] = biological target: SPIB (Homo sapiens, UniProt Q01892 1-262); settings: protein: recombinant; tags: N-terminal GST; dsDNA, one strand shown
# In short: as §1
# [9] = biological target: T6, ELK3 (Homo sapiens, UniProt P41970 1-407); settings: protein: recombinant; tags: N-terminal GST; dsDNA, one strand shown
# T6 sequence: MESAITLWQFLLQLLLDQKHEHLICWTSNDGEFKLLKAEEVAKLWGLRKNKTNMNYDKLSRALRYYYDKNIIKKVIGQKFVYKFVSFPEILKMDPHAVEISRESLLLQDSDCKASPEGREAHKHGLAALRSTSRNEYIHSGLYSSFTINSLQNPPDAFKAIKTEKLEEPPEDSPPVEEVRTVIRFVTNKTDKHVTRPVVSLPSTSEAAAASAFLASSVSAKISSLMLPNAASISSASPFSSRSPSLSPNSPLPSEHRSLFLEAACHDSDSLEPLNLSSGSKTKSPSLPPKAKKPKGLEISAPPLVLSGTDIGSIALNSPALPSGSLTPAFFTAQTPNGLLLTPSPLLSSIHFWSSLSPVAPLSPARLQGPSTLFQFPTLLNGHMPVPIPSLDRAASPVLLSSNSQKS
# In short: as §1
# [10] = biological target: T7, FEV (Homo sapiens, UniProt Q99581 1-238); settings: protein: recombinant; tags: N-terminal GST; dsDNA, one strand shown
# T7 sequence: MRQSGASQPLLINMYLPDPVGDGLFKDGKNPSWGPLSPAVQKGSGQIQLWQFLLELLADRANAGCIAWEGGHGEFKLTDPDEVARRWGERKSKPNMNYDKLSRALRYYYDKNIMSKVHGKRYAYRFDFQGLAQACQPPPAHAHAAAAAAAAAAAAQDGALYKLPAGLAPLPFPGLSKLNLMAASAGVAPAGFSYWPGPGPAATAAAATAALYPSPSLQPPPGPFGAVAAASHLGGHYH
# In short: as §1
# [11] = biological target: ETV5 (Homo sapiens, UniProt P41161 1-510); settings: protein: recombinant; tags: N-terminal GST; dsDNA, one strand shown
# In short: as §1
# [12] = biological target: HSF1 (Homo sapiens, UniProt Q00613 1-529); settings: protein: recombinant; tags: N-terminal GST; chain copies: 3; dsDNA, one strand shown
# In short: as §1
# [13] = biological target: T8, SPIC (Homo sapiens, UniProt Q8N5J4 1-248); settings: protein: recombinant; tags: N-terminal GST; dsDNA, one strand shown
# T8 sequence: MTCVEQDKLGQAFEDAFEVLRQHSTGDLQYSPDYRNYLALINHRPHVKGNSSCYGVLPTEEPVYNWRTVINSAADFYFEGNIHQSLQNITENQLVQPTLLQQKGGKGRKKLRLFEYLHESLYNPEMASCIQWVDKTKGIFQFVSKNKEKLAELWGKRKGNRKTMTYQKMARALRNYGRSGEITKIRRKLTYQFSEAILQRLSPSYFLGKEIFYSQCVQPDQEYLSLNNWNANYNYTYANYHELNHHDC
# In short: as §1
# [14] = biological target: ELF4 (Homo sapiens, UniProt Q99607 1-663); settings: protein: recombinant; tags: N-terminal GST; dsDNA, one strand shown
# In short: as §1
# [15] = biological target: T9, ELK4 (Homo sapiens, UniProt P28324-2 1-405); settings: protein: recombinant; tags: N-terminal GST; dsDNA, one strand shown
# T9 sequence: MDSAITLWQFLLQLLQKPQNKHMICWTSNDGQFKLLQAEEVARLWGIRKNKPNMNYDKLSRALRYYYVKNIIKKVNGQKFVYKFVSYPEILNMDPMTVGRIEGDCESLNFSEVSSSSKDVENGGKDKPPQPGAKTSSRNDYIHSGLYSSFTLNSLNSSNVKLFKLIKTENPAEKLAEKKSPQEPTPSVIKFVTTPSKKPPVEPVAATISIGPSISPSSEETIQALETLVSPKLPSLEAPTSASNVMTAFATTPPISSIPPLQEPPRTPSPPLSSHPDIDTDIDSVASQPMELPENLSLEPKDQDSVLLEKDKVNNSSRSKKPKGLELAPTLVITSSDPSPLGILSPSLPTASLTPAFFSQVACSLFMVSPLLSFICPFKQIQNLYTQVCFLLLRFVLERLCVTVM
# In short: as §1
# [16] = biological target: T10, ETV2 (Homo sapiens, UniProt O00321 1-342); settings: protein: recombinant; tags: N-terminal GST; dsDNA, one strand shown
# T10 sequence: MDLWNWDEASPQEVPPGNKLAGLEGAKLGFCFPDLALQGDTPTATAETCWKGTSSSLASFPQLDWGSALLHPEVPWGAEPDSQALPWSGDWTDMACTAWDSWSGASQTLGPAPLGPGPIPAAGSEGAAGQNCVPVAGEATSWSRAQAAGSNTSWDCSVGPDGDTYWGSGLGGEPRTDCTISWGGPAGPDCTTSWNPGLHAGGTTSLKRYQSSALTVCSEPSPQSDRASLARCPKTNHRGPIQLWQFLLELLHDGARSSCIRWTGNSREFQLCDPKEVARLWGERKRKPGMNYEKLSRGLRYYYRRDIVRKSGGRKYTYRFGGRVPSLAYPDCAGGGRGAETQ
# In short: as §1
# [17] = biological target: T11, ELF3 (Homo sapiens, UniProt P78545 1-371); settings: protein: recombinant; tags: N-terminal GST; dsDNA, one strand shown
# T11 sequence: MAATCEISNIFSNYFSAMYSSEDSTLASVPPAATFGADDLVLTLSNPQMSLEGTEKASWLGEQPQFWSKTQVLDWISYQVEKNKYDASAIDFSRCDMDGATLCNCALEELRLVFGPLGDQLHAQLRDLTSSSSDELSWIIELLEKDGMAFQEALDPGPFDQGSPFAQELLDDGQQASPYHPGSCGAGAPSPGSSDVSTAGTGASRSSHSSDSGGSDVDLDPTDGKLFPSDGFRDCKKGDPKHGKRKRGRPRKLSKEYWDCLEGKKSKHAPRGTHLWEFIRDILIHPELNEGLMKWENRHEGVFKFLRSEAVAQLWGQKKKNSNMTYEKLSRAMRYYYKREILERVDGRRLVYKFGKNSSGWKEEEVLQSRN
# In short: as §1
# [18] = biological target: CRX (Homo sapiens, UniProt O43186 1-299); settings: protein: recombinant; tags: N-terminal GST; dsDNA, one strand shown
# In short: as §1
# [19] = biological target: ETV1 (Homo sapiens, UniProt P50549 1-477); settings: protein: recombinant; tags: N-terminal GST; dsDNA, one strand shown
# In short: as §1
# Chain of SPIB (Q01892 whole entry): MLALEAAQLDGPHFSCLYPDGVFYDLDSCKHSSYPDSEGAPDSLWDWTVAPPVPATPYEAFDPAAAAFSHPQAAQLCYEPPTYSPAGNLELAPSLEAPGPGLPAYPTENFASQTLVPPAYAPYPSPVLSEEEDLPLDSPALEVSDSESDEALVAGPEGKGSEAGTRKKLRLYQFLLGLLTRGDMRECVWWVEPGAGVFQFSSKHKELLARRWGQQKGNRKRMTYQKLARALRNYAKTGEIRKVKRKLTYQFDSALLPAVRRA
# Chain of ELF4 (Q99607 whole entry): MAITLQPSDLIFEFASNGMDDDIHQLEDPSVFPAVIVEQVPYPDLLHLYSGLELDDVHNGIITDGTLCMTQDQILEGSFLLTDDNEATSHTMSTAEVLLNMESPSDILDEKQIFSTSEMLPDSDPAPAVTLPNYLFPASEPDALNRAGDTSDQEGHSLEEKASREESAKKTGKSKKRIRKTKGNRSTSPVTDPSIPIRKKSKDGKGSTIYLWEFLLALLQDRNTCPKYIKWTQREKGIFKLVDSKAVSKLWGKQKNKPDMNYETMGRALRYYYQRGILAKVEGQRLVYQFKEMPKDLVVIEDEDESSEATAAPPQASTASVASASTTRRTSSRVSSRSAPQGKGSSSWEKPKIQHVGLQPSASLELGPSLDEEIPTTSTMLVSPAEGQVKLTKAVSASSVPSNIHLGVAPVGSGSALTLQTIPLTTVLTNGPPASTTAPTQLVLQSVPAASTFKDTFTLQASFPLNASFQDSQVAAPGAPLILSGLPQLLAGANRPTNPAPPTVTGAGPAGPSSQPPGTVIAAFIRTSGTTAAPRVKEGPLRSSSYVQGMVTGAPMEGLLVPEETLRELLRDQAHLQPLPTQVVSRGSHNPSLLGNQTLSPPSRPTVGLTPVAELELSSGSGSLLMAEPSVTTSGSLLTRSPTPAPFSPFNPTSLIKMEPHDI
# Chain of CRX (O43186 whole entry): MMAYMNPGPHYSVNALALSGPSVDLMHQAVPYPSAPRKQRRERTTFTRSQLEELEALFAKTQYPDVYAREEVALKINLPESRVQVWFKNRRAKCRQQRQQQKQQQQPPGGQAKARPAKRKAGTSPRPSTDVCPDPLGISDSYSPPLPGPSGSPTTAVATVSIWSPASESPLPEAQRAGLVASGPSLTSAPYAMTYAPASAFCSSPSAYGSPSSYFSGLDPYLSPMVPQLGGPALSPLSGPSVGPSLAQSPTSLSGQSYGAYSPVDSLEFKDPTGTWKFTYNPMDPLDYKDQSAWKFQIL
# Chain of HSF1 (Q00613 whole entry): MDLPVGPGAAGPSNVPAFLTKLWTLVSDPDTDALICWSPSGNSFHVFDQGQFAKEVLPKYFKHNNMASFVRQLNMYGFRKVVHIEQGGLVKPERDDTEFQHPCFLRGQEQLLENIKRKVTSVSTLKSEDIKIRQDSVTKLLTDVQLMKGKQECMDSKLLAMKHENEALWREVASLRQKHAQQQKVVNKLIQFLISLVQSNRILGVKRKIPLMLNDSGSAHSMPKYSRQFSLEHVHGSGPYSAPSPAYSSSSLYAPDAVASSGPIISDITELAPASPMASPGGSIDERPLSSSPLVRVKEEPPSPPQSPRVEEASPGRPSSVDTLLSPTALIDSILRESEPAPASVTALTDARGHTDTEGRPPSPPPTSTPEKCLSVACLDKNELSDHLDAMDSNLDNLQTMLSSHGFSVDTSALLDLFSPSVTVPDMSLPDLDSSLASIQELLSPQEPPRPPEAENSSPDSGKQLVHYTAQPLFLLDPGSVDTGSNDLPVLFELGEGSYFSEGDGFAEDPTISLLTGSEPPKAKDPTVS
# Chain of ETV1 (P50549 whole entry): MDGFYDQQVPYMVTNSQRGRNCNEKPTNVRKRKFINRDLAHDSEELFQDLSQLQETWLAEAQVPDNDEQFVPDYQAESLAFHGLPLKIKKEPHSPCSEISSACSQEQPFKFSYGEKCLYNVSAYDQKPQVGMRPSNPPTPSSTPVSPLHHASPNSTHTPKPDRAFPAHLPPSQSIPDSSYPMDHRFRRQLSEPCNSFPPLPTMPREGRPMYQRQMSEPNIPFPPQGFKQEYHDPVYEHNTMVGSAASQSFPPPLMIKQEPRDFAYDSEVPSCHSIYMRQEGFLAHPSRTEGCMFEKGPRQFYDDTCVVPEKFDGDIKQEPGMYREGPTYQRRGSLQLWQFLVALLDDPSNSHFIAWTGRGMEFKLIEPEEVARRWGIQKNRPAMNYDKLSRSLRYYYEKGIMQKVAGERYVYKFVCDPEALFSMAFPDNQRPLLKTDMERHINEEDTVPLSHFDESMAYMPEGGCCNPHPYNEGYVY
# Chain of ETV5 (P41161 whole entry): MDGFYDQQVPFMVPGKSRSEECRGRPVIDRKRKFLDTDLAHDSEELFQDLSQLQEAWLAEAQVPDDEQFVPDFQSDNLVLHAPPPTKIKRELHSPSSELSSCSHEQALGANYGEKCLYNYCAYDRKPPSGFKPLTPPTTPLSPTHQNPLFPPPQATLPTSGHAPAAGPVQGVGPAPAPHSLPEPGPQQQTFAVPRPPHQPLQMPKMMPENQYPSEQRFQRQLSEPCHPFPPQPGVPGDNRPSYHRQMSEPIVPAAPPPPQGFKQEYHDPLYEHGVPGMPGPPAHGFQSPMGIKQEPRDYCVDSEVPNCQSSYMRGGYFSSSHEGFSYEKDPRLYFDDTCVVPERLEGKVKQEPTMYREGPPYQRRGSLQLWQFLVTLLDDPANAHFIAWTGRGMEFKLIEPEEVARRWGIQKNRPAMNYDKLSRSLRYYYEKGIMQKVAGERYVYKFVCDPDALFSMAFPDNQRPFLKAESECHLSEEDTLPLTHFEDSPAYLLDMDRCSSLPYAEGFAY
# Chain of ELF1 (P32519 whole entry): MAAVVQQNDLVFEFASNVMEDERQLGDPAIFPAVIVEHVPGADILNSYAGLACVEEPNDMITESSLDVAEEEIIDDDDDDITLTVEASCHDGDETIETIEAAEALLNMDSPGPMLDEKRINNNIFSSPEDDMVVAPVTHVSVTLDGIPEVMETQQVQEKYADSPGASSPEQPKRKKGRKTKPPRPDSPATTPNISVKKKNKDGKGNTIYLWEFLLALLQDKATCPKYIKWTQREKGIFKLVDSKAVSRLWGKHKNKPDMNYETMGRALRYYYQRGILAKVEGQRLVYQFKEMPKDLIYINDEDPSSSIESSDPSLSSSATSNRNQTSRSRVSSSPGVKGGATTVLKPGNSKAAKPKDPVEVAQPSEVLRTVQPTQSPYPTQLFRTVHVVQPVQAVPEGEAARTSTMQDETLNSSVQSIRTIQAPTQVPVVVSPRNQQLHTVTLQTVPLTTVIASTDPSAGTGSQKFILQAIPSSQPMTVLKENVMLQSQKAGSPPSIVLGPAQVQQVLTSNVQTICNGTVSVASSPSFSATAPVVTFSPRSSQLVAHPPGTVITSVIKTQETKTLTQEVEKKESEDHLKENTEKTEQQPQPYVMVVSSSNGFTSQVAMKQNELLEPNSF
sequence,measurement,setting,value
TTAAGC,binding signal,[1],"1.18 fold enrichment (6-mer frequency, TF over GST control)"
same,binding signal,[2],"1.18 fold enrichment (6-mer frequency, TF over GST control)"
same,binding signal,[3],"1.24 fold enrichment (6-mer frequency, TF over GST control)"
same,binding signal,[4],"1.15 fold enrichment (6-mer frequency, TF over GST control)"
same,binding signal,[5],"1.18 fold enrichment (6-mer frequency, TF over GST control)"
same,binding signal,[6],"1.13 fold enrichment (6-mer frequency, TF over GST control)"
same,binding signal,[7],"1.1 fold enrichment (6-mer frequency, TF over GST control)"
same,binding signal,[8],"1.08 fold enrichment (6-mer frequency, TF over GST control)"
same,binding signal,[9],"1.18 fold enrichment (6-mer frequency, TF over GST control)"
same,binding signal,[10],"1.18 fold enrichment (6-mer frequency, TF over GST control)"
same,binding signal,[11],"1.12 fold enrichment (6-mer frequency, TF over GST control)"
same,binding signal,[12],"2.25 fold enrichment (6-mer frequency, TF over GST control)"
same,binding signal,[13],"1.19 fold enrichment (6-mer frequency, TF over GST control)"
same,binding signal,[14],"1.22 fold enrichment (6-mer frequency, TF over GST control)"
same,binding signal,[15],"1.15 fold enrichment (6-mer frequency, TF over GST control)"
same,binding signal,[16],"1.03 fold enrichment (6-mer frequency, TF over GST control)"
same,binding signal,[17],"1.1 fold enrichment (6-mer frequency, TF over GST control)"
same,binding signal,[18],"3.77 fold enrichment (6-mer frequency, TF over GST control)"
same,binding signal,[19],"1.11 fold enrichment (6-mer frequency, TF over GST control)"
